Test results: PMC4336329 (PLoS ONE, 2015)
In all, about 310,000 compounds went through this assay and about 14,000 (4.5%) showed an effect of 50% or more. Effects have a minus sign here. Many of the other results were omitted from the sample, so strong results are more common in it than they were.

molecular target: human ether-à-go-go-related gene (hERG) potassium channel (human, UniProt Q12809); experiment: primary screen, population patch clamp on CHO cells stably expressing hERG; higher = less effect of the substance
Sequence (Q12809 whole entry, looked up): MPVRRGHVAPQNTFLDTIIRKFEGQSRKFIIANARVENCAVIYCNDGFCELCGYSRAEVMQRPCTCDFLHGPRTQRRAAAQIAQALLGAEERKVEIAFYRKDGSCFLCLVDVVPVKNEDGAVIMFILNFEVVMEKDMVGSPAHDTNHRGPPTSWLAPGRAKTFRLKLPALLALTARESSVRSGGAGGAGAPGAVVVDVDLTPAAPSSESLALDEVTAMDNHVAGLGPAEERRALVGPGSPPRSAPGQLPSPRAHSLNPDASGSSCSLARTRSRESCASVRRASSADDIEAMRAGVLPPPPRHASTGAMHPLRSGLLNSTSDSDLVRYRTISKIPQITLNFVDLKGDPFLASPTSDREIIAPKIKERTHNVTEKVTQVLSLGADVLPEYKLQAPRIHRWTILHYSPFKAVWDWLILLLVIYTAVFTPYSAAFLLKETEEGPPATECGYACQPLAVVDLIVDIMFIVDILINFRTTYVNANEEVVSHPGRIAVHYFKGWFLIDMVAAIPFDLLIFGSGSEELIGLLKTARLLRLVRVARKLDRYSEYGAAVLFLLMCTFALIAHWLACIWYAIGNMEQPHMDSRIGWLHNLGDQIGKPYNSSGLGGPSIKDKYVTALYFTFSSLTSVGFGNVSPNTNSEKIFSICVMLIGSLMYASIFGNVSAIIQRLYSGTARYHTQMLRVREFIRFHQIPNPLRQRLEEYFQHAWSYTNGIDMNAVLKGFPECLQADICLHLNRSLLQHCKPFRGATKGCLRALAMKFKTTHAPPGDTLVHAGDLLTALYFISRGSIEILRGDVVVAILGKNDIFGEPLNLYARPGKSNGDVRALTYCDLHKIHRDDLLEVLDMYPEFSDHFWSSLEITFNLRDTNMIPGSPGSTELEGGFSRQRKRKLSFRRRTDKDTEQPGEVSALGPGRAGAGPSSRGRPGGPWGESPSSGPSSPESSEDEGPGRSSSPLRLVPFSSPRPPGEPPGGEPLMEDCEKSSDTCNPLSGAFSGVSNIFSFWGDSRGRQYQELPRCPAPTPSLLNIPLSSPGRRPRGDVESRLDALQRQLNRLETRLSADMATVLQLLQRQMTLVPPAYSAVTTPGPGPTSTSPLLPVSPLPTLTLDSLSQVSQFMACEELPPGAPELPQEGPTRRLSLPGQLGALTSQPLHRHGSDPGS
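Also: peak tail current of the secondary pulse compared with the same well before compound.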

| SMILES | hERG current change (%, negative = inhibition) at 10uM |
| --- | --- |
| CS(=O)(=O)c1cccc(-c2nnc(NC(=O)CCS(=O)(=O)c3ccccc3)o2)c1 | 3.82% |
| Cc1ccc(S(=O)(=O)N2CCCCC2)cc1C(=O)NCCCN1CCOCC1 | 16.7% |
| O=C(O)CC1Sc2ccccc2NC1=O (centres unmarked) | -13.4% |
| Cc1cnc(NC(=O)CSc2c(Cl)cccc2Cl)s1 | -6.06% |
| O=C(CN1CCN(c2ncc(C(F)(F)F)cc2Cl)CC1)Nc1ccc2c(c1)OCO2 | -37.7% |
| O=C(CCc1nnc2n(CCc3ccccc3)c(=O)c3ccccc3n12)NCCCN1CCCCC1 | -77.6% |
| Nc1nccc(-c2ccc(-n3cnc4ccccc43)cc2)n1 | -25.3% |
| O=C(CCNC(=O)c1ccc([N+](=O)[O-])cc1)Nc1ccccc1N1CCCC1 | -34.6% |
| COc1ccc(-c2cc(C(=O)NCC3CCCO3)c3ccccc3n2)c(OC)c1 (centres unmarked) | -0.667% |
| COc1cccc(-n2c(CN3CCN(Cc4ccccc4)CC3)nc3ccc([N+](=O)[O-])cc3c2=O)c1 | -52.8% |
| O=C(NCCCN1CCCCC1)C1CCCN(c2ncnc3c2nc2n3CCCCC2)C1 (centres unmarked) | 1.8% |
| COC(=O)c1[nH]c2cc(OC)ccc2c1NC(=O)CCN1CCN(c2ccccc2)CC1 | -67% |
| CN1CCN(S(=O)(=O)c2cccc(C(=O)N(Cc3ccccc3)c3ccccc3)c2)CC1 | -19.9% |
| COC(=O)C(C)Oc1cc(C)cc2oc(=O)c3c(c12)CCC3 (centres unmarked) | -12.7% |
| CC1(C)CC(=O)C(C=NCC2CCN(C(=S)Nc3ccccc3)CC2)=C(O)C1 | -3.98% |
| Cc1ccc(Cn2ccc(NC(=O)c3cc(-c4ccc(Br)cc4)on3)n2)cc1 | 22.6% |
| COc1ccc(NC(=O)CN2CCN(S(=O)(=O)N3CCCCCC3)CC2)cc1 | -71.7% |
| Cc1ccc2cccnc2c1NC(=S)NC(=O)c1ccccc1 | 17% |
| O=C(CCC(=O)NNC(=O)COc1ccc(Br)cc1)NCc1ccccc1 | 19.6% |
| CCCS(=O)(=O)N1CCCC(C(=O)NCCN2CCC(Cc3ccccc3)CC2)C1 (centres unmarked) | -58.2% |
| O=C(Nc1cc(Oc2ccc(Cl)cc2)cc([N+](=O)[O-])c1)c1ccco1 | 15% |
| COC(=O)CSc1nc(N)c(C#N)c(C(C)C)c1C#N | -8.45% |

| SMILES | hERG current change (%, negative = inhibition) at 10uM |
| --- | --- |
| N#Cc1c(SCC(N)=O)nsc1SCc1ccc(Cl)cc1 | -0.34% |
| CC1(C)Cc2c(cnn2-c2ccccc2)C(NC(=O)c2ccc[n+]([O-])c2)C1 (centres unmarked) | 2.3% |
| CCCCCc1cc(=O)oc2c(C(CCN3CCCC(C)C3)c3ccc4c(c3)OCO4)c(OC)cc(OC)c12 (centres unmarked) | -7.33% |
| CCOc1ccccc1OCC(=O)Nc1cc(S(=O)(=O)N2CCCCC2)ccc1N1CCN(CC)CC1 | -71.5% |
| CCCOc1ccc(/C=N/NC(=O)CN2CCCCC2)cc1 | -49.7% |
| CCCn1c(CN2CCN(C(=O)OCC)CC2)nc2cc(NC(C)=O)ccc21 | 12.8% |
| O=C(O)c1cc2n(n1)C(C(F)(F)F)CC(c1ccco1)N2 (centres unmarked) | 22.2% |
| Cc1ccc(NC(=O)c2nc[nH]c2C(=O)N2CCN(c3ccccc3)CC2)cc1 | 8.53% |
| Cc1cc(C)c2c(CN3CCN(Cc4ccccc4)CC3)cc(=O)oc2c1.Cl | -66.9% |
| Cc1ccc(CC(=O)NCCc2ccc(S(N)(=O)=O)cc2)cc1 | 5.87% |
| CCOC(=O)Cc1csc(NC(=O)CC)n1 | 3.71% |
| COc1ccc(C(=O)NC(C)c2nnc(SCC(=O)Nc3nc4ccccc4s3)n2C)cc1 (centres unmarked) | -59.4% |
| Cc1ccc(CN2Cc3cccc4c3[C@@H](CC2=O)[C@H](O)[C@H](O)C4)cc1 | 19.6% |
| CCOC(=O)N1CCN(CC(=O)Nc2cc(OCC)ccc2OCC)CC1.Cl | -68.1% |
| C/C(=N\OCC(=O)Nc1cc(C)cc(C)c1)c1ccc2c(c1)OCCO2 | -13% |
| COc1cc(CNn2cn[nH]c2=S)cc(Br)c1OCc1ccccc1F | 6.75% |
| Cc1ccc(NC(=S)N(CCN2CCCCC2)Cc2ccco2)cc1C | -80.3% |
| COc1cc(CNCCNCC(C)O)ccc1OCc1ccc(Cl)nc1 (centres unmarked) | -8.7% |
| Cc1ccc(N2C(=O)CC(C)CC2=O)cc1 | 21.2% |
| CCCn1c(=O)n(C)c(=O)c2c(SCC(=O)NCC(c3ccccc3)N(C)C)nc(CC(C)C)nc21 (centres unmarked) | -66.1% |
| COc1ccc(C2(c3ccc(OC)cc3)NC(=O)N(CC(=O)NC3(C#N)CCCCC3)C2=O)cc1 | -42.4% |
| COc1cccc(-c2nc(CS(=O)(=O)CC(=O)NCCC(C)C)c(C)o2)c1 | -10.7% |

| SMILES | hERG current change (%, negative = inhibition) at 10uM |
| --- | --- |
| Cc1cccc(OCC(=O)Nc2cc(S(=O)(=O)N3CCCCC3)ccc2N2CCN(C)CC2)c1 | -63% |
| O=[N+]([O-])c1ccc(NCc2ccc(Cl)cc2)nc1 | 0.977% |
| O=C(c1ccccc1)N1CCN(c2ccc(NCc3ccc4c(c3)OCO4)cc2)CC1 | -12.2% |
| COc1ccc(NC(=S)NCCC(c2ccccc2)c2ccccc2)c(OC)c1 | 2.53% |
| Cc1ccc(Cc2c(C)nc3nc(SCC(=O)NCCCN4CCCCC4)nn3c2C)cc1 | -42.7% |
| O=C(NCCCN1CCCC1=O)c1cc(S(=O)(=O)N2CCOCC2)ccc1Cl | 13.9% |
| Cc1cc(C)cc(NC(=S)N(C)C)c1 | -5.83% |
| Cc1ccc(CCN2CC(C(=O)N3CCN(c4ccc(F)cc4)CC3)CC2=O)cc1 (centres unmarked) | -57.4% |
| CCN(CC)c1ccc(NC(=O)CN2CCN(c3nc(C)cc(C)n3)CC2)cc1 | -21.7% |
| CC(=O)Nc1ccc2c(c1)NC(=O)CC2 | 18.3% |
| O=C1CCN(CCc2ccccc2)CCN1[C@H](CSc1ccc(Br)cc1)c1ccccc1 | -66.2% |
| C=CCn1c(SCC(=O)N2CCCC2=O)nc2sc(CC)cc2c1=O | -70.9% |
| Cc1nc(Cl)c(C(=O)Nc2cccc(F)c2)c(C)c1Cl | -5.95% |
| COC(=O)c1[nH]c2cc(OC)ccc2c1NC(=O)CCN1CCCCC1 | -20.5% |
| CN1CCc2c(c3ccccc3n2C)C1.Cl | 11.4% |
| CN1CCN(C(=O)OC2c3nccnc3C(=O)N2c2ccc(Cl)cn2)CC1 (centres unmarked) | 13.9% |
| COc1ccc2c(c1OC)C(=O)N(c1ccc(O)cc1)C2=O | 13.4% |
| Cc1cc(N/N=C/c2ccccc2O)nc(N2CCOCC2)n1 | 6.96% |
| COc1cc(C(C)=O)ccc1OCC(O)CN1CCN(c2ccc(C)c(C)c2)CC1 (centres unmarked) | -39.6% |
| COc1ccc(NC(=O)CCN2C(=O)c3ccncc3C2=O)cc1OC | -7.46% |
| CN1CCN(Cc2c(C(=O)N3CCc4ccccc4C3)nc3ccc(Cl)cn23)CC1 | -51.8% |
| COC(=O)/C=C1\SC(=Nc2ccccc2)NC1=O | 9.64% |

| SMILES | hERG current change (%, negative = inhibition) at 10uM |
| --- | --- |
| CC(=O)c1cccc(NC(=O)CCS(=O)(=O)c2cc3c(cc2C)NC(=O)CO3)c1 | 1.62% |
| O[C@@H]1CCCN2CCc3c([nH]c4ccccc34)[C@H]12 | 10.9% |
| CNCCc1ccccn1.Cl | 7.88% |
| CN(C)CCCNS(=O)(=O)c1cc(Cl)c(Cl)cc1Cl | -27.8% |
| CCOC(=O)c1cc2occc2n1CC(=O)Nc1ccc(OC)cc1OC | -15% |
| Cc1cnc(NC(=O)CN(C)S(=O)(=O)c2ccc(Cl)cc2)s1 | -1.68% |
| COc1ccc(N2CCN(C(=O)c3oc4ccccc4c3C)CC2)cc1 | -31.9% |
| CCOc1ccc(CCNC(=O)COC(=O)/C=C/c2ccco2)cc1OCC | 12.9% |
| CCN1CCCC1CNC(=O)C(=O)NCCc1ccc(OC)c(OC)c1 (centres unmarked) | -1.49% |
| CC1Cc2nc(SCC(=O)NCc3ccco3)n(-c3ccccc3)c(=O)c2S1 (centres unmarked) | -33.5% |
| COc1cccc(NC(=O)N2CCCC2C(=O)NC2CC2)c1 (centres unmarked) | 3.61% |
| COc1ccc(OCCOC(=O)c2ccc(F)c(S(=O)(=O)N3CCOCC3)c2)cc1 | -13.8% |
| Cc1ccc(C)c(N2CCN(C(=O)c3ccc4nsnc4c3)CC2)c1 | -1.44% |
| COc1ccc(C(CNC(=O)COc2ccc(F)cc2Cl)N2CCCCC2)cc1 (centres unmarked) | -8.7% |
| O=S(=O)(Nc1ncccn1)c1ccc(NC(=S)NCc2cccnc2)cc1 | 33.8% |
| O=C(Nc1ccccn1)Nc1ccccc1Cl | 23.2% |
| C=CCN1C(=O)C(CC(=O)NCC)SC1=Nc1cc(Cl)ccc1Cl (centres unmarked) | -2.76% |
| COc1ccc(OCCCC(=O)NCCc2ccccc2)cc1 | -7.79% |
| O=C(Nc1ccc(-c2nc3ccccc3[nH]2)cc1)c1ccco1 | -18.4% |
| CC(C)CCN1CCN(Cc2cccn2-c2nccs2)CC1CCO (centres unmarked) | -52.1% |
